Data: PubChem BioAssay AID1159580 (chemical genetic matrix, 2015)
Out of some 5,500 compounds screened, about 2,000 (36%) were called active. Another 18% or so got no clear call; they are omitted. Cut-off read from the data, not from the text of the source: active = normalized growth mostly below about 0.91 (no sharp cut-off); inconclusive = no clear call, values can overlap the other calls; inactive = mostly above about 0.92. Some of the results follow.

Assay: chemical genetic growth profiling, strain panel (AID 1159580);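 note: tested at 20 µM; growth read once vehicle control cultures reached saturation at 30 °C; 1 = growth at the plate median or of vehicle wells; lower values mean less growth of the strain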
Details: S. cerevisiae deletion strains, growth OD

Measured: normalized growth

CC(=O)Oc1c2c(c3c(c1CC=C(C)C)O[C@]14C(=C[C@@H]5CC1C(C)(C)OC4(C/C=C(\C)C(=O)O)C5=O)C3=O)OC(C)(CCC=C(C)C)C=C2 (some centres not stated)
inactive: locus YAL021C, strain ccr4, active compounds read low 1 | locus YAL026C, strain drs2, active compounds read low 0.979 | locus YAL030W, strain snc1, active compounds read low 0.976 | locus YBL061C, strain skt5, active compounds read low 0.949 | locus YBR009C, strain hhf1, active compounds read low 0.958 | locus YBR023C, strain chs3, active compounds read low 0.964 | locus YBR171W, strain sec66, active compounds read low 0.974 | locus YBR231C, strain swc5, active compounds read low 0.94 | locus YBR279W, strain paf1, active compounds read low 0.961 | locus YCL011C, strain gbp2, active compounds read low 0.988 | locus YCL016C, strain dcc1, active compounds read low 0.987 | locus YCL061C, strain MRC1, active compounds read low 0.98 | locus YCL069W, strain vba3, active compounds read low 0.984 | locus YCR088W, strain abp1, active compounds read low 0.985 | locus YDL005C, strain med2, active compounds read low 0.968 | locus YDL040C, strain nat1, active compounds read low 0.977 | locus YDR001C, strain nth1, active compounds read low 0.985 | locus YDR069C, strain doa4, active compounds read low 0.977 | locus YDR159W, strain sac3, active compounds read low 0.87 | locus YDR195W, strain ref2 1.01 | locus YDR297W, strain sur2, active compounds read low 0.959 | locus YDR334W, strain swr1, active compounds read low 0.976 | locus YDR335W, strain msn5, active compounds read low 0.997 | locus YEL003W, strain gim4, active compounds read low 0.96 | locus YEL037C, strain rad23, active compounds read low 0.995 | locus YEL061C, strain CIN8 (second series), active compounds read low 0.984 | locus YER015W, strain faa2, active compounds read low 0.973 | locus YER016W, strain bim1, active compounds read low 0.971 | locus YER111C, strain swi4, active compounds read low 0.981 | locus YER155C, strain BEM2 (second series), active compounds read low 0.922 | locus YFR010W, strain ubp6, active compounds read low 0.973 | locus YGL167C, strain pmr1, active compounds read low 0.973 | locus YGL173C, strain kem1, active compounds read low 0.939 | locus YGL227W, strain vid30, active compounds read low 0.981 | locus YGL240W, strain doc1, active compounds read low 0.951 | locus YGL253W, strain hxk2, active compounds read low 0.967 | locus YHR013C, strain ard1, active compounds read low 0.875 | locus YHR027C, strain rpn1, active compounds read low 0.98 | locus YHR142W, strain chs7, active compounds read low 0.991 | locus YJL092W, strain hpr5, active compounds read low 0.988 | locus YJL095W, strain BCK1 (second series), active compounds read low 0.971 | locus YJL115W, strain asf1, active compounds read low 0.982 | locus YJL129C, strain trk1, active compounds read low 0.89 | locus YJL154C, strain vps35, active compounds read low 0.992 | locus YJL164C, strain tpk1, active compounds read low 0.986 | locus YJL166W, strain qcr8, active compounds read low 0.937 | locus YJL187C, strain SWE1, active compounds read low 0.972 | locus YKL160W, strain elf1, active compounds read low 0.957 | locus YKR026C, strain gcn3, active compounds read low 0.983 | locus YKR091W, strain srl3, active compounds read low 0.984 | locus YLL001W, strain dnm1, active compounds read low 0.945 | locus YLL026W, active compounds read low 0.968 | locus YLL041C, strain sdh2, active compounds read low 0.983 | locus YLR027C, strain aat2, active compounds read low 0.948 | locus YLR221C, strain rsa3, active compounds read low 0.947 | locus YLR258W, strain gsy2, active compounds read low 0.994 | locus YLR262C, strain YPT6 (second series), active compounds read low 0.874 | locus YLR320W, strain mms22, active compounds read low 0.899 | locus YLR342W, strain FKS1, active compounds read low 0.963 | locus YLR357W, strain rsc2, active compounds read low 1.01 | locus YLR370C, strain arc18, active compounds read low 0.958 | locus YLR384C, strain iki3, active compounds read low 0.964 | locus YML120C, strain ndi1, active compounds read low 0.985 | locus YMR058W, strain fet3, active compounds read low 0.991 | locus YMR125W, strain sto1, active compounds read low 0.992 | locus YMR129W, active compounds read low 0.97 | locus YMR205C, strain PFK2, active compounds read low 0.878 | locus YMR231W, strain pep5, active compounds read low 0.984 | locus YNL209W, strain ssb2, active compounds read low 0.982 | locus YNL248C, strain rpa49, active compounds read low 0.973 | locus YNL322C, strain KRE1 (second series), active compounds read low 1 | locus YNR049C, strain mso1, active compounds read low 0.982 | locus YOR001W, strain rrp6, active compounds read low 0.915 | locus YOR070C, strain gyp1, active compounds read low 0.957 | locus YOR080W, strain dia2, active compounds read low 0.979 | locus YOR083W, strain WHI5, active compounds read low 0.99 | locus YOR106W, strain vam3, active compounds read low 0.98 | locus YOR265W, strain rbl2, active compounds read low 0.979 | locus YOR270C, strain vph1, active compounds read low 0.808 | locus YOR290C, strain snf2, active compounds read low 0.989 | locus YPL078C, strain atp4, active compounds read low 1.01 | locus YPL106C, strain sse1, active compounds read low 0.984 | locus YPL240C, strain hsp82, active compounds read low 0.984
active: locus YDR137W, strain rgp1, active compounds read low 0.775 | locus YDR392W, strain spt3, active compounds read low 0.547 | locus YNL071W, strain lat1, active compounds read low 0.878 | locus YPL051W, strain arl3, active compounds read low 0.914
